esBAF inh – SWI/SNF esBAF complex inhibition; mouse ES cells, Bmi1-luciferase knock-in reporter, 24 h; 100% = twice the neutral-well signal; reporter increase, % at 12.5 µM; 350,000 compounds, 2% hits; in the data active = activation above about 40%; inconclusive = no clear call, values can overlap the other calls;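 note: 0% = median of the plate's neutral control wells and 100% = double that signal; a rise in the Bmi1 reporter signal indicates esBAF inhibition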
Wnt act – activators of Wnt/beta-catenin signaling | Wnt/beta-catenin reporter cell assay, activator, plate reader | activation, % at 9.35 µM | 300,000 compounds, 1.2% hits; in the data active = activation above about 30%, passing the limit was not always enough; inconclusive = no clear call, values can overlap the other calls;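 note: 0% = neutral control wells and 100% = positive control wells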
Vif imaging – blocks HIV Vif function | 340,000 compounds, 0.35% hits | inhibition, % at 7.49 µM | HEK293T cells, Vif self-association by quenched fluorescence, imaging, 24 h | AID 602346; in the data active = inhibition above about 50%, passing the limit was not always enough; inconclusive = no clear call, values can overlap the other calls; inactive = below about 31%
PfHsp90 yeast 2 – growth inhibition of yeast expressing Plasmodium Hsp90; S. cerevisiae expressing PfHsp90, BacTiter-Glo ATP, 48 h; yeast lacking PDR1 and PDR3 efflux regulators; inhibition, % at 9.4 µM; 310,000 compounds, 0.32% hits; AID 504621;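 active = every replicate shows inhibition above about 80%, whatever the replicate mean, limit read from the data; inconclusive = mean inhibition reaches the set limit but some replicate falls short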;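 note: 0% = DMSO neutral controls and 100% = 20 µM radicicol positive controls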
N-glyco inh – N-linked glycosylation inhibition; AID 588692; D54 ERlucT glycosylation luciferase reporter, 24 h; percent of 100 nM tunicamycin response; 360,000 compounds, 0.23% hits; reporter increase, % at 12.5 µM;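 active = mean luciferase reporter signal, scaled so untreated is 0 and the glycosylation-blocking control 100, at or above a set limit in every replicate; inconclusive = mean reaches the limit but not every replicate does; inactive = mean below the limit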;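 note: luciferase carries N-glycosylation sites so blocking glycosylation raises the light; 0% = median of neutral control wells and 100% = median of 100 nM tunicamycin wells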
MITF TRPM1 HTS – MITF TRPM1 promoter activation in melanoma cells | SK-MEL-5 TRPM1-promoter luciferase, 24 h; % of positive control, neutral wells = 0 | 300,000 compounds, 0.75% hits | activation, % at 12.5 µM;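 active = mean activation of at least 80% with every replicate also reaching 80%; inconclusive = mean reaches 80% but some replicate falls short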;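 note: 0% = neutral control wells and 100% = parthenolide positive control wells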
The depositor's hits bear a star. An excerpt weighted towards active compounds, which were near 3% of everything screened.

What do the screens show for `Cc1nnc(NC(=O)Cn2nc(C)c3ccccc3c2=O)s1`?
esBAF inh: 3; Wnt act: -6; Vif imaging: 70*; PfHsp90 yeast 2: 11; N-glyco inh: 0; MITF TRPM1 HTS: 13

How did Cc1ccccc1/C=N/NC(=O)c1sccc1C do in these assays?
Wnt act: 80*; Vif imaging: -3; PfHsp90 yeast 2: 15; N-glyco inh: -5; MITF TRPM1 HTS: 79

What do the screens show for `COc1ccc(-n2c(O)c(C=Nc3ccccc3)c3ccccc3c2=O)cc1`?
esBAF inh: 3; Wnt act: -7; Vif imaging: 5; PfHsp90 yeast 2: 1; N-glyco inh: -4; MITF TRPM1 HTS: 13

Results for COc1ccc2oc(C(=O)Nc3nnc(C)s3)c(C)c2c1 ?
esBAF inh: -22; Wnt act: 34*; Vif imaging: -1; N-glyco inh: -8; MITF TRPM1 HTS: 38

Results for Cc1cccc(NC(=O)CC2CCC2)c1 ?
esBAF inh: 15; Vif imaging: 17; N-glyco inh: -1; MITF TRPM1 HTS: 17

Results for Cc1ccc(C=NNc2ccc([N+](=O)[O-])cn2)cc1 ?
Wnt act: 6; Vif imaging: -3; PfHsp90 yeast 2: -8; N-glyco inh: -9; MITF TRPM1 HTS: 122*

Results for O=c1nc2sc3ccccc3n2c(=O)n1-c1cccc(Cl)c1 ?
esBAF inh: 76*; Vif imaging: -1; PfHsp90 yeast 2: -20; N-glyco inh: -3

Results for S=C(NCc1ccccn1)Nc1ccc(Cl)c(Cl)c1 ?
N-glyco inh: -2; MITF TRPM1 HTS: -5

How did CCOc1cccc(C2C(C(=O)c3ccco3)=C(O)C(=O)N2c2nnc(C)s2)c1 (stereo not given) do in these assays?
esBAF inh: 12; Wnt act: 90*; Vif imaging: inconclusive; PfHsp90 yeast 2: 13; N-glyco inh: 1; MITF TRPM1 HTS: 8

Results for N#Cc1ccc(C(=O)NC2CCCCCCC2)cc1 ?
esBAF inh: 53*; Wnt act: 2; Vif imaging: -28; PfHsp90 yeast 2: 12; N-glyco inh: -3; MITF TRPM1 HTS: 107*

What do the screens show for `COc1cc(C(=O)N/N=C/c2sccc2C)cc(OC)c1OC`?
Wnt act: -19; Vif imaging: 75*; PfHsp90 yeast 2: 15; N-glyco inh: 19; MITF TRPM1 HTS: -49

Results for COc1ccc(N/C(N)=N/c2nc(C)cc(C)n2)cc1 ?
esBAF inh: -8; Wnt act: -4; N-glyco inh: 6

Results for COc1ccc(S(=O)(=O)n2ccc(-c3cnc(-c4ccccc4)s3)n2)cc1 ?
esBAF inh: 21; Wnt act: 41*; Vif imaging: -9; PfHsp90 yeast 2: 13; N-glyco inh: -3; MITF TRPM1 HTS: 59

How did c1ccc(CN2CCC(Nc3nc(-c4cccnc4)nc4ccccc34)CC2)cc1 do in these assays?
esBAF inh: -10; Wnt act: -1; Vif imaging: -5; PfHsp90 yeast 2: -2; N-glyco inh: 40*; MITF TRPM1 HTS: 6

What do the screens show for `CC1SCC(=O)N(CC(=O)NC2CCCCC2)C1=O` (stereo not given)?
Wnt act: -1; Vif imaging: 10; PfHsp90 yeast 2: 12; N-glyco inh: 1; MITF TRPM1 HTS: -8

How did COc1ccc(OC(=O)c2cnn(-c3ccccc3)c2C)cc1 do in these assays?
esBAF inh: 67*; Vif imaging: 0; PfHsp90 yeast 2: -38; N-glyco inh: -3; MITF TRPM1 HTS: 63

What do the screens show for `CCOC(CNC(=O)c1ccc2nc(N3CCC(C)CC3)sc2c1)OCC`?
Vif imaging: -24; PfHsp90 yeast 2: 3; N-glyco inh: 3; MITF TRPM1 HTS: -13

What do the screens show for `O=C(Cc1ccccc1)Nc1nnc(-c2cccs2)s1`?
esBAF inh: 52*; Wnt act: 27; Vif imaging: -6; PfHsp90 yeast 2: -36; N-glyco inh: 4; MITF TRPM1 HTS: 77

What do the screens show for `Nc1cccc2cc(-c3ccccc3)oc12`?
esBAF inh: 91*; Wnt act: -2; Vif imaging: -8; PfHsp90 yeast 2: -6; N-glyco inh: 1; MITF TRPM1 HTS: 115*

Results for Fc1cccc2sc(Nc3nnc(-c4ccco4)o3)nc12 ?
esBAF inh: 14; Wnt act: 38*; Vif imaging: -6; PfHsp90 yeast 2: 13; N-glyco inh: 0; MITF TRPM1 HTS: 30

Results for CCOC(=O)c1cc(C)n(-c2c(C)n(C)n(-c3ccccc3)c2=O)c1C ?
Vif imaging: 5; PfHsp90 yeast 2: 2; N-glyco inh: 0; MITF TRPM1 HTS: 15

Results for Cc1nnc(SCCc2ccccc2)[nH]c1=O ?
esBAF inh: -2; Vif imaging: -3; N-glyco inh: -1; MITF TRPM1 HTS: 10

What do the screens show for `COc1ccc(C(=O)NC(=S)NC(C)C)cc1Br`?
esBAF inh: 63*; PfHsp90 yeast 2: -9; N-glyco inh: 2; MITF TRPM1 HTS: 49

What do the screens show for `O=C(NC(=S)NC1CCCCC1)c1ccc(F)cc1`?
esBAF inh: 60*; Wnt act: 21; Vif imaging: -8; PfHsp90 yeast 2: 2; N-glyco inh: 3; MITF TRPM1 HTS: 59

What do the screens show for `Cc1ccnc(NC(=O)Nc2ccc(F)cc2)c1`?
Vif imaging: 7; PfHsp90 yeast 2: -7; N-glyco inh: -6; MITF TRPM1 HTS: 42

How did N/C(=N\OC(=O)c1cccc2ccccc12)c1ccccn1 do in these assays?
Wnt act: 2; Vif imaging: -7; PfHsp90 yeast 2: -16; N-glyco inh: -6

How did O=C(NCc1ccc(Cl)cc1Cl)Nc1ccccc1 do in these assays?
Wnt act: 46*; Vif imaging: 10; PfHsp90 yeast 2: 3; N-glyco inh: -6; MITF TRPM1 HTS: 66

Results for C#CCN(CC=C)C(=O)c1ccc(OC2CCN(S(=O)(=O)N(C)C)CC2)cc1 ?
esBAF inh: 26; Wnt act: 9; Vif imaging: 1; PfHsp90 yeast 2: 2; N-glyco inh: -1

How did Cc1ccc(NC(=O)c2ccc(N3C(=O)C4CC=C(Cl)CC4C3=O)cc2)cc1 (stereo not given) do in these assays?
esBAF inh: -1; Wnt act: 1; Vif imaging: -4; PfHsp90 yeast 2: 4; N-glyco inh: -3; MITF TRPM1 HTS: -4

What do the screens show for `COc1ccc(C(=O)O/N=C/c2c(C(F)(F)F)nn(C)c2SCc2ccccc2Cl)cc1`?
esBAF inh: 3; Vif imaging: 24; PfHsp90 yeast 2: 15; N-glyco inh: 53*

Source: PubChem BioAssay (Broad Institute)
